Shown are actives, neighbours in structure and some others; about 1.2% of the full set was active somewhere.
Mtb bLac sens = beta-lactam sensitization of Mtb H37Rv, H37Rv | inhibition, % at 25 µM | M. tuberculosis H37Rv growth with meropenem, percent inhibition | 330,000 tested, 0.27% active; call rule not given here;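 note: growth measured after seven days incubation then overnight dye step; 0% = bacteria only wells and 100% = bacteria with antibiotic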
RN4220 kill = growth inhibition of S. aureus RN4220, primary screen, OD600; 330,000 tested, 0.33% active; AID 1259311, 2017; 16 h; inhibition, % (concentration not given with the values); in the data active = inhibition above about 85%;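 note: plate controls were untreated cells for no effect and reference antibiotic for full effect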
ugtP null kill = growth inhibition of ugtP-null S. aureus, primary screen, RN4220 ugtP deletion, OD600; 16 h; growth inhibition, % (concentration not given with the values); 330,000 tested, 0.54% active; AID 1259309, 2017; in the data active = growth inhibition above about 68%;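 note: plate controls were untreated wells for no effect and antibiotic for full effect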
PfHsp40 yeast = rescue of yeast from PfHsp40 toxicity, primary screen, S. cerevisiae, ATP luminescence | 340,000 tested, 0.68% active | growth rescue, % at 12.5 µM | S. cerevisiae expressing PfHsp40, growth rescue; in the data active = growth rescue above about 28%, passing the limit was not always enough;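 note: yeast W303a lacking pdr1 and pdr3 grown in galactose medium; growth measured after three days at 30 °C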
Vc quorum ag = inducers of Vibrio cholerae quorum light production without autoinducers, primary screen, BH1578 luxS cqsA deficient, single point; 350,000 tested, 0.16% active; AID 588436, 2011; activation, % at 18.7 µM; V. cholerae BH1578 lux reporter, luminescence, 6 h; in the data active = activation mostly above about 9.7%, no sharp cut-off
* = called active by the depositor; i = inactive; · = no result shown; + = active, no number.

SMILES | Mtb bLac sens | RN4220 kill | ugtP null kill | PfHsp40 yeast | Vc quorum ag
CCOC(=O)c1c2c(n(-c3ccc(OC)cc3)c1C)C(=O)C(=O)c1ccccc1-2 | · | · | · | 85.3* | -0.8
c1ccc(-c2sc3ccccc3c2-c2ccc(OCCN3CCCCC3)cc2)cc1 | 48.3 | -2.8 | 22.1 | -0.3 | -0.4
COc1ccc(-c2oc3ccccc3c2C#CC(C)(C)O)cc1 | 74.7 | -2.9 | 18.4 | 38.4* | -0.6
O=C(COc1ccc(-c2nnco2)cc1)NC1CCS(=O)(=O)C1 (stereo unspecified) | 6.5 | 2.5 | 3.0 | 31.3* | i
CCCCn1nc(NC(=O)c2cccs2)c2cc3cc(OC)ccc3nc21 | 68.0 | -14.3 | -0.7 | 5.9 | i
Cc1noc(C)c1NC(=O)N(C)CC1Oc2c(NS(=O)(=O)c3cn(C)cn3)cccc2C(=O)N(C(C)CO)CC1C (stereo unspecified) | · | 1.8 | -2.3 | · | ·
O=c1oc2cc(Cl)ccc2n1CSc1nc2ccccc2s1 | 7.9 | 85.4* | 86.1 | 0.4 | 5.3
CC(C)(C)c1cc(CCC(=O)NNC(=O)c2ccco2)cc(C(C)(C)C)c1O | -2.0 | 1.8 | -0.8 | -0.3 | -2.2
CNC(=O)C1CCC(=O)N1 (stereo unspecified) | · | 3.6 | -1.1 | · | ·
CC1(C(=O)N2CC3(CC(c4ccccc4)=NO3)CC2C(=O)NCC(N)=O)CC1 (stereo unspecified) | · | 2.8 | -9.8 | · | ·
Cc1ccc(-n2c(C)cc(C(=O)NS(=O)(=O)c3ccc(C)cc3)c2C)cc1 | -5.9 | 2.5 | 98.2* | 5.8 | i
C=CCOC(=O)C1=CC(c2ccc(Br)cc2)CC(OCCCCO)O1 (stereo unspecified) | · | 5.3 | 3.5 | · | ·
CCOc1ccc(-n2c(C)cc(C(=O)NS(=O)(=O)c3ccc(C)cc3)c2C)cc1 | 5.3 | 1.7 | 92.2* | 0.8 | 6.7
CCN1C(=O)/C(=C\N(C)C)c2ccccc21 | -7.9 | 2.5 | 0.4 | 41.2* | ·
C=C[C@@]1(C)CCC(C(C)=CC=CC(C)(C)O)CC1C(=C)C (stereo partly specified) | · | 7.5 | -0.9 | · | ·
COC(CC(O)CC(O)C(C)OCc1ccccc1)OC (stereo unspecified) | · | -0.7 | -2.0 | · | ·
CCN1/C(=C/c2ccc3cc(C)ccc3[n+]2CC)Sc2ccc3sccc3c21 | 99.6 | 100.1* | 100.5* | 0.2 | -5.5
CC(C)(C)c1cc(NCc2ccccn2)n2ncc(-c3ccccc3)c2n1 | 98.5 | -11.0 | 12.0 | 51.5* | i
CCCC(=O)NC(=S)Nc1ccc(S(=O)(=O)Nc2ccc(OCC)cc2)cc1 | 14.7 | 7.1 | 87.6* | -0.2 | -0.4
O=C1NC(=O)C(=Cc2ccc(O)cc2)S1 | · | -2.8 | -7.8 | · | ·
Cc1ccc(Cl)cc1NC(=O)C1CCCN1S(=O)(=O)c1ccc(-c2ccc(=O)[nH]n2)s1 (stereo unspecified) | -1.4 | 96.5* | 96.6* | -0.1 | i
Cc1ccnc(SCc2cc(=O)c(OC(=O)c3ccc(S(=O)(=O)N4CCCC4)cc3)co2)n1 | -1.3 | 0.9 | 6.4 | 0.9 | -0.2
O=C(c1ccc([N+](=O)[O-])c(CS(=O)(=O)c2ccc(Cl)cc2)c1)N1CCCC1 | -0.7 | 4.3 | 3.7 | 40.8* | -0.5
O=C(Nc1ccc(N2CCOCC2)cc1)c1cc2c(s1)CCCCC2 | 5.7 | 9.8 | 1.7 | 4.6 | i
Cc1cc(C)c(NC(=O)c2cc3c(nc4sccn43)s2)c(C)c1 | -1.3 | 4.6 | -6.2 | 66.4* | i
SMILES | Mtb bLac sens | RN4220 kill | ugtP null kill | PfHsp40 yeast | Vc quorum ag
C=CCNC(=O)C(=Cc1ccc2c(c1)OCO2)NC(=O)c1ccc(Br)cc1 | · | 7.0 | 17.8 | · | ·
CCOC(=O)[C@]12Cc3c(cc(OC)c(OC)c3OC)C1N(Cc1ccccc1)C(=O)c1ccccc12 (stereo partly specified) | · | 6.1 | 14.2 | · | ·
CC(N)=Nc1ccc([N+](=O)[O-])cc1 | 3.8 | 1.5 | 2.5 | -1.1 | i
COCCNc1nc(C)cc(-c2cc(C(=O)Nc3ccccc3)on2)n1 | 4.1 | · | · | 0.0 | -0.4
CC(C)(C)C1C=C(C(N)=O)OC(OCc2ccc(CO)cc2)C1 (stereo unspecified) | · | 7.2 | 2.1 | · | ·
CCN1/C(=C\c2ccc3cc(C)ccc3[n+]2CC)Sc2cc(C)c(C)cc21 | · | 100.0* | 100.4* | -4.3 | -0.4
COC(=O)C1=C(C)N(CC2CCCO2)C(=O)/C1=C\c1ccc(O)cc1 (stereo unspecified) | -0.6 | 1.4 | 6.0 | -0.4 | i
CC(/C=C1\SC(=S)N(CCC(=O)Nc2cccc(C(=O)O)c2)C1=O)=C\c1ccccc1 | 0.1 | 77.6 | 86.0* | 0.9 | -2.2
CCOC(=O)C1=C(C)N=C2c3ccccc3C(=O)C2C1c1ccc(Cl)cc1 (stereo unspecified) | 7.8 | 88.1* | 45.7 | 0.3 | -1.1
NS(=O)(=O)c1ccc(NC(=S)NC(=O)/C=C/c2cccs2)cc1 | 3.9 | 83.4 | + | 0.6 | -0.5
Cc1cc(C)nc(NC(N)=NC(C)c2ccccc2)n1 (stereo unspecified) | -2.0 | 6.5 | 94.3* | · | ·
CC1NCCc2cc(O)c(O)cc21 (stereo unspecified) | · | 6.0 | -4.8 | · | ·
CC(=O)OCC1=C(C(=O)O)N2C(=O)C(NC(=O)CC(C)c3ccccc3)C2SC1 (stereo unspecified) | 9.6 | 100.2* | 94.3* | 0.1 | 2.3
COc1ccc(C(C)=NNC(=O)C2C3CCCCC32)c(OC)c1 (stereo unspecified) | · | 1.4 | 1.6 | · | ·
Cc1cc(C)c2c(NC(N)=S)n[nH]c2n1 | -0.1 | 6.3 | 6.3 | 2.2 | -2.1
CCc1sc(C(=O)Nc2ccccc2N2CCOCC2)cc1C | 6.5 | 8.6 | 6.6 | 107.5* | -1.9
Cc1cc(C)c2c(N=NN(C)C)[nH]nc2n1 | 37.2 | 17.4 | 21.3 | 68.2* | -0.5
COc1cccc(C(=O)Nc2sc(C(C)C)cc2C(N)=O)c1OC | 98.0 | 2.0 | 6.7 | 604.0* | i
CC1CCCN(CC(O)=C(C#N)c2nc3ccccc3[nH]2)C1 (stereo unspecified) | · | 6.6 | 9.9 | · | ·
N#CC(=NNc1ccc(OC(F)(F)F)cc1)C(N)=S | · | 82.4 | 87.5* | · | ·
Cc1oc2c(c1C(=O)NCc1cccnc1)C(=O)c1ccccc1C2=O | 99.9 | 91.3* | 87.7 | · | ·
Cc1c(C(=O)Nc2ccc3c(c2)OCCO3)sc2nc(-c3ccccc3)cn12 | -1.0 | 15.3 | -7.1 | 144.9* | -0.5
O=C(N/N=C/c1cc(Cl)cc([N+](=O)[O-])c1O)c1ccccc1NS(=O)(=O)c1cccs1 | 9.1 | · | · | 243.9* | 3.7

Screening data from PubChem.
